Results published in PubChem BioAssay AID372 (MTDP, 2006).
Screen size: about 100,000 compounds; about 770 (0.77%) were called active. For the sample, actives were picked, then their nearest neighbours and some compounds at random. Unmarked numbers belong to inactive results. Rule as the data show it: active = inhibition above about 50%; inactive = the rest.

target: Gag-Pol polyprotein (Human immunodeficiency virus type 1 group M subtype B (isolate HXB2)) (UniProt P04585); experiment: RNase H inhibition, HIV 1 Gag Pol polyprotein, FRET biochemical assay, screening (AID 372); details: HIV-1 RT RNase H, FRET RNA/DNA substrate fluorescence; at 10 µM; hits give high values

Q: How did the inhibition turn out when `Cc1ccc(C(=O)Nc2ccc3nn(-c4ccc(F)cc4)nc3c2)cc1[N+](=O)[O-]` was run?
A: 40%

Q: How did the inhibition turn out when `CC1=NN(c2ccc(S(N)(=O)=O)cc2)C(=O)/C1=C\c1ccc(-c2ccc(Cl)c(C(=O)O)c2)o1` was run?
A: 6%

Q: How did the inhibition turn out when `COc1ccc(C(=O)NC(=S)Nc2cc(-c3nc4ccccc4s3)ccc2Cl)cc1OC` was run?
A: 10%

Q: For `O=C(Nc1nccs1)c1sc2ccccc2c1Cl`, which inhibition is on record?
A: 7%

Q: With `O=C(COc1ccc(Br)cc1)Nc1ccc(F)cc1F` as the compound, how does the inhibition read?
A: 0%

Q: For `CCOC(=O)COc1c(Cl)cc(/C=C2\C(=O)NC(=O)N(c3ccc(F)cc3)C2=O)cc1Cl`, which inhibition is on record?
A: 2%

Q: For `COc1cc([N+](=O)[O-])ccc1NC(=O)c1ccccc1`, which inhibition is on record?
A: 16%

Q: For `Cc1ccc2cccc(OS(=O)(=O)c3cc(Cl)c(Cl)cc3Cl)c2n1`, which inhibition is on record?
A: 43%

Q: Which inhibition does the source give for `O=C(Nc1ccc(-c2nc3ccc(NC(=O)c4ccccc4[N+](=O)[O-])cc3[nH]2)cc1)c1ccccc1[N+](=O)[O-]` here?
A: 13%

Q: How did the inhibition turn out when `Cc1cccc(N2C(=O)NC(=O)/C(=C\c3cccn3-c3ccccc3)C2=O)c1` was run?
A: 22%

Q: With `COc1cc(/C=C2\SC(=Nc3ccc(C)c(Cl)c3)NC2=O)cc(OC)c1OC` as the compound, how does the inhibition read?
A: 21%

Q: Which inhibition does the source give for `COc1ccc(NC(=O)c2ccc(-c3ccccc3)cc2)cc1` here?
A: 8%

Q: `O=C(/C=C/c1cc(Br)cs1)Nc1ccccc1` was tested. Which inhibition did it give?
A: 11%

Q: Which inhibition does the source give for `Cc1ccc(-c2nc3cc(Cl)cc(Cl)c3o2)cc1NC(=O)Cc1ccc(Cl)cc1` here?
A: 38%

Q: With `Cc1nc2cc(-c3ccc(I)cc3)[nH]n2c(=O)c1C` as the compound, how does the inhibition read?
A: 0%

Q: With `COc1cc2ccccc2cc1C(=O)Nc1ccc(Br)cc1F` as the compound, how does the inhibition read?
A: 18%

Q: For `COc1ccc(NC(=O)n2nc(C(F)(F)F)nc2N)cc1`, which inhibition is on record?
A: 0%

Q: `O=C(O)c1ccc(Nc2ccnc3cc(Cl)ccc23)cc1` was tested. Which inhibition did it give?
A: 3%

Q: How did the inhibition turn out when `C=CCOc1ccc(/C=C2/C(=O)NC(=O)N(c3ccccc3F)C2=O)cc1` was run?
A: 7%

Q: Which inhibition does the source give for `CCCC1=C(C(=O)OCC)C(c2cccs2)C(C#N)=C(N)O1` (centres undefined) here?
A: 56% (active)

Q: With `S=c1[nH]c2ccccc2n1CCOc1ccccc1` as the compound, how does the inhibition read?
A: 30%

Q: How did the inhibition turn out when `COc1ccc(C(=O)Nc2ccc3nn(-c4ccc(C)c(Cl)c4)nc3c2)cc1[N+](=O)[O-]` was run?
A: 53% (active)

Q: With `CC1=NN(c2nc(-c3ccc(Cl)cc3)cs2)C(=O)/C1=C\c1ccc2c(c1)OCO2` as the compound, how does the inhibition read?
A: 57% (active)

Q: How did the inhibition turn out when `Cc1cccc(N2C(=O)NC(=O)/C(=C\c3cccn3-c3ccc(Br)cc3)C2=O)c1` was run?
A: 27%

Q: For `Cc1cc(S(=O)(=O)Oc2ccc3ccccc3c2)c(Cl)cc1Cl`, which inhibition is on record?
A: 42%

Q: `CN1c2ccccc2-c2ccccc2C12C=Cc1cc(Br)cc(Br)c1O2` (centres undefined) was tested. Which inhibition did it give?
A: 17%

Q: How did the inhibition turn out when `COc1ccc(OCC(=O)N=Nc2c(O)n(C)c3c(C)cccc23)c(Br)c1` was run?
A: 4%

Q: With `Cc1ccc2nc(-c3ccc(NC(=S)NC(=O)c4ccccc4Cl)cc3)sc2c1` as the compound, how does the inhibition read?
A: 8%

Q: For `Cc1cc([N+](=O)[O-])ccc1-c1ccc(/C=C2\C(=O)NC(=O)N(Cc3ccccc3)C2=O)o1`, which inhibition is on record?
A: 60% (active)

Q: For `CCOC(=O)c1ccc(N2NC(=O)/C(=C/c3cc(I)cc(I)c3O)C2=O)cc1`, which inhibition is on record?
A: 57% (active)

Q: With `O=C(NCCO)C(=O)Nc1ccc(Oc2ccccc2)cc1` as the compound, how does the inhibition read?
A: 6%

Q: With `CC(C)(C)C1=CC(Cl)=C(C(C)(C)C)C(=O)C1=O` as the compound, how does the inhibition read?
A: 5%

Q: How did the inhibition turn out when `Clc1ccc(Nc2nc(Oc3ccccc3)nc(N3CCOCC3)n2)cc1` was run?
A: 15%

Q: For `COc1ccc(N2C(=O)/C(=C/c3cn(Cc4ccccc4)c4ccccc34)C(=O)NC2=S)cc1`, which inhibition is on record?
A: 15%

Q: Which inhibition does the source give for `CCc1nnc(NC(=O)Nc2ccc(Cl)cc2)s1` here?
A: 10%

Q: `CCOc1ccc(C(=O)NC(=S)Nc2ccc(Cl)cn2)cc1Cl` was tested. Which inhibition did it give?
A: 60% (active)

Q: For `O=C1/C(=C/c2ccc(F)cc2)SC(=S)N1c1ccc(F)cc1`, which inhibition is on record?
A: 17%

Q: Which inhibition does the source give for `O=C(CSc1nc2ccccc2[nH]1)Nc1cc(Cl)ccc1Cl` here?
A: 4%

Q: For `COc1ccc([N+](=O)[O-])cc1-c1ccc(/C=N/n2cnnc2)o1`, which inhibition is on record?
A: 57% (active)

Q: With `CCOC(=O)c1c(NC(=O)Cc2ccc(Cl)cc2)sc(C(=O)Nc2ccccc2OC)c1C` as the compound, how does the inhibition read?
A: 0%

Q: Which inhibition does the source give for `COc1ccccc1-n1c(C=C2C(=O)N(Cc3ccccc3)c3ccccc32)nc2ccccc2c1=O` here?
A: 9%

Q: With `CCSc1nnc(NC(=O)COc2ccc(Cl)cc2Cl)s1` as the compound, how does the inhibition read?
A: 22%

Q: With `COc1ccc(C(=O)NC(=S)Nc2ccc3oc(-c4cccc(F)c4)nc3c2)cc1Br` as the compound, how does the inhibition read?
A: 56% (active)

Q: How did the inhibition turn out when `Cc1cc(C)cc(OCCOc2ccc([N+](=O)[O-])cc2/C=C2\SC(=S)NC2=O)c1` was run?
A: 38%

Q: `COc1cc(C(=S)N2CCC(C)CC2)ccc1O` was tested. Which inhibition did it give?
A: 7%

Q: For `c1cc2ccc3ccc(CN4CCOCC4)c4ccc(c1)c2c34`, which inhibition is on record?
A: 0%

Q: How did the inhibition turn out when `CN1C(=O)NC(=O)/C(=C/c2ccc(-c3cc([N+](=O)[O-])ccc3Cl)o2)C1=O` was run?
A: 20%

Q: With `CCOc1ccc(-n2nc3ccc(NC(=O)c4ccc(C)c([N+](=O)[O-])c4)cc3n2)cc1` as the compound, how does the inhibition read?
A: 17%

Q: With `Fc1ccccc1OCCn1ccnc1` as the compound, how does the inhibition read?
A: 7%

Q: With `O=C(N/C(=C/c1cccc(Br)c1)C(=O)N1CCOCC1)c1ccccc1` as the compound, how does the inhibition read?
A: 5%

Q: How did the inhibition turn out when `Cc1ccc([N+](=O)[O-])cc1-c1ccc(/C=C(\C#N)c2nc3ccccc3[nH]2)o1` was run?
A: 58% (active)

Q: Which inhibition does the source give for `O=C1NC(=S)NC(=O)C1=Cc1ccc(-c2ccc(Cl)cc2[N+](=O)[O-])o1` here?
A: 42%

Q: With `CC1=NN(c2ccc(S(N)(=O)=O)cc2)C(=O)/C1=C\c1ccc(-c2cccc([N+](=O)[O-])c2)o1` as the compound, how does the inhibition read?
A: 57% (active)

Q: With `COc1ccc(NC(=O)C(=O)NCc2ccc(Cl)cc2)cc1` as the compound, how does the inhibition read?
A: 52% (active)

Q: Which inhibition does the source give for `CCOC(=O)C1=C(C)N=c2s/c(=C\c3ccc(-c4cc(C)c(C)c([N+](=O)[O-])c4)o3)c(=O)n2C1c1cc(OC)ccc1OC` (centres undefined) here?
A: 13%

Q: With `COc1ccc(CC(=O)Nc2ccc(Br)cc2F)cc1OC` as the compound, how does the inhibition read?
A: 12%

Q: How did the inhibition turn out when `CCN1C(=O)C(=Cc2ccc(O)cc2)C(=O)NC1=S` was run?
A: 4%

Q: For `COc1ccc(/C=C/C(=O)Nc2c(C(C)C)cccc2C(C)C)cc1Br`, which inhibition is on record?
A: 7%

Q: How did the inhibition turn out when `O=[N+]([O-])c1ccc(C=Nc2ccc(F)cc2)s1` was run?
A: 21%

Q: `CC(C)C1=CC(=NS(=O)(=O)c2ccc(Cl)cc2)C=C(C(C)C)C1=O` was tested. Which inhibition did it give?
A: 5%

Q: `COc1ccc(C(=O)NC(=S)Nc2ccc(-c3nc4ccc(C)cc4o3)cc2)cc1` was tested. Which inhibition did it give?
A: 12%

Q: Which inhibition does the source give for `O=C(Nc1ccccc1Cl)ON=C1c2ccccc2-c2ccccc21` here?
A: 43%

Q: With `O=C(O)c1c(Br)c(Br)c(Br)c(Br)c1C(=O)NCCC1=CCCCC1` as the compound, how does the inhibition read?
A: 0%

Q: How did the inhibition turn out when `O=C(/C=C/c1ccc(-c2ccccc2Cl)o1)c1ccc(F)cc1` was run?
A: 47%

Q: Which inhibition does the source give for `O=C(Nc1ccc(S(=O)(=O)N2CCCCCC2)cc1)c1ccc(Cl)cc1Cl` here?
A: 8%

Q: For `CCCOc1cccc(/C=C2\N=C(c3ccc(F)cc3)OC2=O)c1`, which inhibition is on record?
A: 11%

Q: For `Fc1cccc(-c2n[nH]c(=S)n2-c2ccccc2)c1`, which inhibition is on record?
A: 5%

Q: For `O=c1c2c3c(sc2ncn1/N=C/c1ccc(Br)o1)CCCC3`, which inhibition is on record?
A: 25%

Q: Which inhibition does the source give for `O=[N+]([O-])c1ccc2c(c1)C(C#Cc1ccccc1)C1CCCCC1(N1CCOCC1)O2` (centres undefined) here?
A: 57% (active)

Q: With `Cc1ccc(S(=O)(=O)/N=C2/C=C(Cl)C(=O)c3ccccc32)cc1` as the compound, how does the inhibition read?
A: 20%

Q: With `COc1ccccc1CC(=O)Nc1cccc(C)c1` as the compound, how does the inhibition read?
A: 0%

Q: How did the inhibition turn out when `Cc1ccc(N2NC(=O)/C(=C/c3ccc(-c4cc([N+](=O)[O-])ccc4C)o3)C2=O)cc1` was run?
A: 13%

Q: How did the inhibition turn out when `Cc1ccc(/C=C2\SC(=S)N(CCCC(=O)NCCc3ccccc3)C2=O)cc1` was run?
A: 57% (active)

Q: Which inhibition does the source give for `COc1ccccc1N1CCN(/N=C/C=C\c2ccco2)CC1` here?
A: 8%

Q: How did the inhibition turn out when `Cc1c(Cl)cccc1-c1ccc(C(=O)Nc2cccc(-c3nc4ccccc4o3)c2)o1` was run?
A: 10%

Q: How did the inhibition turn out when `Cc1cc([N+](=O)[O-])ccc1-c1ccc(C(=O)Nc2ccc3oc(-c4ccccc4)nc3c2)o1` was run?
A: 15%

Q: With `CC1=NN(c2ccc(S(N)(=O)=O)cc2)C(=O)/C1=C\c1ccc(-c2ccc(C)c(Cl)c2)o1` as the compound, how does the inhibition read?
A: 53% (active)

Q: How did the inhibition turn out when `Cc1cccc(N2C(=O)NC(=O)/C(=C/c3cccn3-c3ccc([N+](=O)[O-])cc3)C2=O)c1` was run?
A: 54% (active)

Q: For `Cc1cc(OC(C)C)c2c(-c3ccccc3)cc(=O)oc2c1`, which inhibition is on record?
A: 50% (active)

Q: How did the inhibition turn out when `Cc1cccc(NC(=O)C(=O)NNC(=O)c2ccccc2C)c1` was run?
A: 4%

Q: `Clc1cccc(Cl)c1OCCCN1CCCCC1` was tested. Which inhibition did it give?
A: 2%

Q: For `COc1cc(NC(=S)NC(=O)c2ccc(C)c(C)c2)ccc1NC(=O)c1cc2ccccc2o1`, which inhibition is on record?
A: 15%

Q: How did the inhibition turn out when `O=C(Nc1ccc(-c2nc3cc(Cl)ccc3o2)cc1)c1sc2ccccc2c1Cl` was run?
A: 41%

Q: For `COc1ccc(-n2nc3ccc(NC(=O)c4ccc(C)c(C)c4)cc3n2)cc1`, which inhibition is on record?
A: 8%

Q: With `CCCCCOc1ccc(/C=N\Nc2nc(-c3ccccc3)cc(-c3ccccc3)n2)cc1` as the compound, how does the inhibition read?
A: 8%

Q: How did the inhibition turn out when `Cc1ccc(-c2nc3cc(Cl)cc(Cl)c3o2)cc1NC(=O)c1ccc2c(c1)OCCO2` was run?
A: 24%

Q: For `COc1cc(/C=N\Nc2nnc3c(n2)[nH]c2c(C)cccc23)ccc1O`, which inhibition is on record?
A: 11%

Q: With `Cc1cccc(C)c1NC(=S)NC(=O)c1ccc(Br)cc1` as the compound, how does the inhibition read?
A: 2%

Q: For `COc1ccc([N+](=O)[O-])cc1NCc1ccccc1F`, which inhibition is on record?
A: 12%

Q: How did the inhibition turn out when `Cc1cc2nn(-c3ccccc3)nc2cc1N` was run?
A: 50% (active)

Q: For `COc1ccc(OCC(=O)Nc2ccc3oc(-c4cccc(I)c4)nc3c2)cc1`, which inhibition is on record?
A: 53% (active)

Q: With `N=C1S/C(=C\c2ccc(N3CCOCC3)cc2)C(=O)N1c1ccc(Br)cc1` as the compound, how does the inhibition read?
A: 53% (active)

Q: For `O=C1C(=Cc2ccc(Oc3ccc(C(F)(F)F)cc3[N+](=O)[O-])c(Cl)c2)C(=O)c2ccccc21`, which inhibition is on record?
A: 16%

Q: `COc1cc(C(=O)NN2C(=O)/C(=C/c3ccc(OC)c(OC)c3)SC2=S)ccc1O` was tested. Which inhibition did it give?
A: 61% (active)
